Pf apPOL inh – Pf-apPOL DNA polymerase inhibition; 210,000 tested, 0.25% active; Recombinant Pf-apPOL, molecular beacon fluorescence, 1.5 h; inhibition, % at 10 µM
mHTT CaM bind – disrupts binding of mutant huntingtin to calmodulin | P42858 | AlphaScreen His-mHTT/GST-CaM binding, luminescence | inhibition, % at 15 µM | 190,000 tested, 3.6% active | AID 1671202;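 note: 0% = both proteins with DMSO and 100% = one protein alone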
Numbers without * were called inactive; · = no result given; + = active, no number. This is a sample that favours compounds with a hit; in the whole collection about 3.5% have one here. Cut-off read from the data, not from the text of the source: active = inhibition above about 50%; inactive = the rest.

SMILES	Pf apPOL inh	mHTT CaM bind
Cc1nc(C2CCCN(Cc3ccc(Br)o3)C2)n[nH]1 (stereo unspecified)	-10	50*
O=C(Nc1nnc2ccccn12)c1ccc(C(F)(F)F)cc1	-23	38
Cc1cccc(S(=O)(=O)N2CCCC(C)(C(=O)NCc3ccc(F)cc3)C2)c1 (stereo unspecified)	1	37
Cc1ccc(CCN2CC(C(=O)NCCc3ccc(Cl)cc3)CC2=O)cc1 (stereo unspecified)	-2	9
O=C(CCS(=O)(=O)c1ccc(Br)cc1)Nc1cccc(C(F)(F)F)c1	-4	2
CSc1ncccc1C(=O)N1CCN(C(c2ccccc2)c2ccccc2)CC1	1	30
CCCN(CCC)c1c([N+](=O)[O-])cc([N+](=O)[O-])c2cccnc12	-2	80*
O=C(c1ccc(S(=O)(=O)N2CCCC2)cc1)N1CCCCC1	-11	-1
Cc1ccc(-c2nc3ccccc3s2)cc1NC(=O)c1ncn[nH]1	-4	98*
CC(C)N(Cc1ccccc1)c1ncnc(N)c1[N+](=O)[O-]	0	8
CCOc1cccc2nnc(NC(=O)c3ccc(C(F)(F)F)cc3)n12	2	9
Cc1ccc(N2CCN(C(=O)C3CCCN(c4nnc5ccccn45)C3)CC2)cc1 (stereo unspecified)	-6	17
Fc1ccc(N2COc3ccc(Cl)cc3C2)cc1	-5	50*
O=[N+]([O-])c1cc2c(cc1-n1ccnc1)OCCO2	·	0
Cc1ccc(-c2cc(C(=O)Nc3ccncc3)c3ccccc3n2)o1	-3	74*
CN1C(=O)C2CCCCN2c2ccc(C(=O)N3CCN(c4cccc(Cl)c4)CC3)cc21 (stereo unspecified)	2	99*
Cc1ccc(OCC(O)Cn2c(C)nc3ccccc32)cc1 (stereo unspecified)	0	16
COc1cc([N+](=O)[O-])cc2c1OC1(C=C2)N(C)c2ccc([N+](=O)[O-])cc2C1(C)C (stereo unspecified)	1	13
Cc1c(N=Cc2cccn2-c2ccc(S(N)(=O)=O)cc2)c(=O)n(-c2ccccc2)n1C	1	13
Cc1ccc(NC(=O)CCCn2cccc2)cc1F	-6	-11
CCC(CO)N=Cc1c(O)n(-c2c(Cl)cccc2Cl)c2ccccc12 (stereo unspecified)	-1	83*
COc1ccc(NC(=O)N2CCc3c(c(COCc4ccc(Cl)cc4)nn3C)C2)cc1	-2	58*
O=C(c1cc(Cl)cc(Cl)c1)n1ccnc1	3	4
O=C(Cc1cccc(F)c1)Nc1nnc(C2CC(=O)N(c3ccccc3)C2)o1 (stereo unspecified)	-5	41
COc1ccc(C2=NN(CCc3ccccn3)C(=O)C2)cc1	0	87*
SMILES	Pf apPOL inh	mHTT CaM bind
CCc1ccc(/C=C2\C(=O)Nc3ccc(Cl)cc32)cc1	-1	44
CCOc1ccc2c(c1)-c1c(ssc1=S)C(C)(C)N2	·	51*
COc1ccccc1C(=O)O/N=C1\C=C(C(C)C)C(=O)C=C1C	-5	+
Cc1[nH]n(-c2ccccc2)c(=O)c1C=Nc1c(C)[nH]n(-c2ccccc2)c1=O	-2	8
COc1ccc2oc(=Nc3ccccc3)c(C(N)=O)cc2c1	-2	45
COc1ccc(C(=O)Nc2ccc3nc(N4CCCCC4)cc(C)c3c2)c(OC)c1	0	-11
O=C(NC1(c2nc(-c3ccncc3)no2)CCCCC1)c1ccccc1F	0	5
CCOc1ccc(CN2CCc3nc(Nc4ccc(OC)cc4OC)ncc3C2)cc1	-8	9
O=[N+]([O-])c1cc(C=Nc2cc(Cl)ccc2O)ccc1Cl	-1	64*
CCc1nnc(NS(=O)(=O)c2ccc(N=Cc3ccc(OC)cc3OC)cc2)s1	-3	2
O=C(Nc1nccs1)c1ccc(NC(=O)c2ccccc2-c2ccccc2C(=O)O)cc1	-1	84*
Cc1cc(C2CCCN2C(=O)C(C)(C)C)on1 (stereo unspecified)	-1	-2
Cc1ccc(Cl)cc1N(C)C(=O)C1CCN(c2cc(=O)n(C)c(=O)n2C)CC1	-3	50*
O=C(CSc1nc(-c2ccccc2)cn1-c1ccccc1F)Nc1ccccc1	5	54*
Cc1ccc(/C=C(\C#N)C(=O)Nc2ccc(Cl)c(Cl)c2)o1	8	-1
N[C@@H](CCC(=O)N[C@H](CSN=O)C(=O)NCC(=O)O)C(=O)O	2	·
O=C(c1cccc(Cl)c1)N1CCC(n2c(-c3ccco3)nc3cccnc32)C1 (stereo unspecified)	4	51*
CCOC(=O)N1CCC2(CC1)N=C(c1cc(Cl)ccc1O)CC(c1ccccc1)N2 (stereo unspecified)	-5	40

Source: PubChem BioAssay
